# Data published in paper PMC7862700, “An all-to-all approach to the identification of sequence-specific readers for epigenetic DNA modifications on cytosine”.
# Assays:
# Assay in all cases: DAPPL (digital affinity profiling via proximity ligation, sequencing); 10 mM Tris-HCl pH 7.5, 50 mM NaCl, 1 mM DTT, 4% glycerol, room temperature, 30 min; GST-TFs on glutathione beads, 16-mer random dsDNA library, 0.1% formaldehyde crosslink after washing; high values mean tight binding
# Settings in all cases: protein: recombinant; tags: N-terminal GST; dsDNA, one strand shown
# FLI1 = biological target: T1, FLI1 (Homo sapiens, UniProt Q01543 1-452)
# T1 sequence: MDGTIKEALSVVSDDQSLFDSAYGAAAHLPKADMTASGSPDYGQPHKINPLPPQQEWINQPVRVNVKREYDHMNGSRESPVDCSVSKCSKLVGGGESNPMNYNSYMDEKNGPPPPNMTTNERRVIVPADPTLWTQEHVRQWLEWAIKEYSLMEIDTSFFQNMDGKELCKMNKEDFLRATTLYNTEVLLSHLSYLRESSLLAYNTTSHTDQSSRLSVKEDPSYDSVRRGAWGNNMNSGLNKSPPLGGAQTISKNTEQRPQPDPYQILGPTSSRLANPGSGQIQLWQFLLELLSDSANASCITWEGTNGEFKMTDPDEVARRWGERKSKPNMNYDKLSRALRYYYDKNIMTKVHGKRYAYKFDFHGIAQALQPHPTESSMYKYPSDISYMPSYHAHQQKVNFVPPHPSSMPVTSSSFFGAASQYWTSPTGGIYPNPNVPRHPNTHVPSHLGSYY
# Summary of the method: (§1)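 Human transcription factors carrying a GST fusion were produced in yeast, bound to glutathione beads, tagged with DNA barcodes and pooled together with a tag-only sample. Each pool was held with 200 nmole of a random double-stranded 16-mer DNA library in Tris/NaCl/DTT/glycerol buffer for 30 min at room temperature, then washed, crosslinked in 0.1% formaldehyde, proximity-ligated with BsaI/T4 ligase (1 h, 37 °C), PCR-amplified and sequenced on an Illumina NextSeq500. Binding signal is the read frequency of each hexamer for a given factor divided by its frequency in the tag-only sample.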
# ELK1 = biological target: T2, ELK1 (Homo sapiens, UniProt P19419 1-428)
# T2 sequence: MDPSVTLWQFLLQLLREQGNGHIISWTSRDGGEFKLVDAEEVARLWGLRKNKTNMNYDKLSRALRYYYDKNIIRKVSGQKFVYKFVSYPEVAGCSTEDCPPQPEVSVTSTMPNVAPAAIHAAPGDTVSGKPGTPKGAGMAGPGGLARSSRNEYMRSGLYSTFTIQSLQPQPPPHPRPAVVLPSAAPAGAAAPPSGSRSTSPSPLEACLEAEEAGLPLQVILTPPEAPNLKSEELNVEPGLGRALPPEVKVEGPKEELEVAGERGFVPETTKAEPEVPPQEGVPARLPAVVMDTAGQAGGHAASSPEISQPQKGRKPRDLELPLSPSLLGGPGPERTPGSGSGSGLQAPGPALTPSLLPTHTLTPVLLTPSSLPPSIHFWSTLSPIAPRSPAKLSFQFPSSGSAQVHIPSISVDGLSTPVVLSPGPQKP
# Summary of the method: as §1
# GABPA = biological target: T3, GABPA (Homo sapiens, UniProt Q06546 1-454)
# T3 sequence: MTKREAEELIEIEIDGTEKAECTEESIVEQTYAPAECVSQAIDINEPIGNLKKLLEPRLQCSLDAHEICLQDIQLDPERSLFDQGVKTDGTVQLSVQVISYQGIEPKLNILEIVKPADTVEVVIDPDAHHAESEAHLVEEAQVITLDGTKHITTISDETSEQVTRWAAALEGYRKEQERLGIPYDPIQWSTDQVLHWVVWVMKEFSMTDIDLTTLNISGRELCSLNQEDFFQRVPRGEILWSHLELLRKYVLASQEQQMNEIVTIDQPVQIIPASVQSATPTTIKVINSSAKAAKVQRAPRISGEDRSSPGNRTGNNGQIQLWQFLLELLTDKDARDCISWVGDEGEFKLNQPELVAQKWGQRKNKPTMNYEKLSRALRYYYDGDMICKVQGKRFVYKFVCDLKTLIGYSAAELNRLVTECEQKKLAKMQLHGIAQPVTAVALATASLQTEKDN
# Summary of the method: as §1
# ERG = biological target: T4, ERG (Homo sapiens, UniProt P11308 1-479)
# T4 sequence: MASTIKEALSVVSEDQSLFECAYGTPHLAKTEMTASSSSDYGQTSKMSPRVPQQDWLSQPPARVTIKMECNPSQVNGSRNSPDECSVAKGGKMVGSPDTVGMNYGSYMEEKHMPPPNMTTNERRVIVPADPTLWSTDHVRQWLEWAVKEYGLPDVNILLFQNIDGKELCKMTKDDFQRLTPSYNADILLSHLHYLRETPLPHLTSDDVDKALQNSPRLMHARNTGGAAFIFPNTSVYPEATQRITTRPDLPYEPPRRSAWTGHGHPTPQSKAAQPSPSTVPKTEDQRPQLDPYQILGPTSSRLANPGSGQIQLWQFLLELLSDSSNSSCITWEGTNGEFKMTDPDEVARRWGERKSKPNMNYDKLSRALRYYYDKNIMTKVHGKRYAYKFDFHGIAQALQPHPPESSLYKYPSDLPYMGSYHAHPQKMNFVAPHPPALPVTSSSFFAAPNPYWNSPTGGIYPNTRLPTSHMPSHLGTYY
# Summary of the method: as §1
# ELF1 = ELF1 (Homo sapiens, UniProt P32519 1-619)
# Sequence of ELF1 (P32519 whole entry): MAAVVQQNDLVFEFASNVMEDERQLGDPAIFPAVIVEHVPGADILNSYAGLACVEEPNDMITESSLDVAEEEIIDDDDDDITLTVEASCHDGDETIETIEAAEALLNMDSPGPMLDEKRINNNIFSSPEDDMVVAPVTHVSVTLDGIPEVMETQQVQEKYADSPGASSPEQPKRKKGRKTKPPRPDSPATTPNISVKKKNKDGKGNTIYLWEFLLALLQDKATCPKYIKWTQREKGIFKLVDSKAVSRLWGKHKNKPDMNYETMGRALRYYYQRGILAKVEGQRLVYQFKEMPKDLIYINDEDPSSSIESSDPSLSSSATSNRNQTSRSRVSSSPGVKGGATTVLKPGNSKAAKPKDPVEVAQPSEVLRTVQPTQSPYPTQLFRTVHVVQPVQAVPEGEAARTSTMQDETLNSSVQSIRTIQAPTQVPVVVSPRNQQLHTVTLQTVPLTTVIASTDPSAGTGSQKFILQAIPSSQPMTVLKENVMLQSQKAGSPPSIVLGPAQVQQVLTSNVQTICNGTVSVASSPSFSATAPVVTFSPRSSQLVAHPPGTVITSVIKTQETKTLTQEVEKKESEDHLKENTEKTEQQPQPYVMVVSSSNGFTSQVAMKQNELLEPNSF
# Summary of the method: as §1
# EHF = biological target: T5, EHF (Homo sapiens, UniProt Q9NZC4 1-300)
# T5 sequence: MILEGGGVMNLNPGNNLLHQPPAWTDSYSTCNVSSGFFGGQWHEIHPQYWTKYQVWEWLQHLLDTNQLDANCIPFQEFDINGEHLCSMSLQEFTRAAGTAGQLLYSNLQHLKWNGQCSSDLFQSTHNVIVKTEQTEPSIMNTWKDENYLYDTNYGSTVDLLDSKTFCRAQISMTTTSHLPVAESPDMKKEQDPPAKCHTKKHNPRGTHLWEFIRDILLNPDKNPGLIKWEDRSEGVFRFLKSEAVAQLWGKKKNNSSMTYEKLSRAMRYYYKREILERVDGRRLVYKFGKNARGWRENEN
# Summary of the method: as §1
# SPI1 = SPI1 (Homo sapiens, UniProt P17947 1-270)
# Summary of the method: as §1
# SPIB = SPIB (Homo sapiens, UniProt Q01892 1-262)
# Sequence of SPIB (Q01892 whole entry): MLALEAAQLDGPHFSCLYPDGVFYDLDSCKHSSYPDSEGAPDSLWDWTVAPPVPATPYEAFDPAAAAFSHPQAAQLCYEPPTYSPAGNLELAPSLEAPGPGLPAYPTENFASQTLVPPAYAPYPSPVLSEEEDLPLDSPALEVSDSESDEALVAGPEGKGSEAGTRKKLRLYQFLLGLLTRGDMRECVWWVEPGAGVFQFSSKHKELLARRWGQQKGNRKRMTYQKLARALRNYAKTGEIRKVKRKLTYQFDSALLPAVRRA
# Summary of the method: as §1
# ELK3 = biological target: T6, ELK3 (Homo sapiens, UniProt P41970 1-407)
# T6 sequence: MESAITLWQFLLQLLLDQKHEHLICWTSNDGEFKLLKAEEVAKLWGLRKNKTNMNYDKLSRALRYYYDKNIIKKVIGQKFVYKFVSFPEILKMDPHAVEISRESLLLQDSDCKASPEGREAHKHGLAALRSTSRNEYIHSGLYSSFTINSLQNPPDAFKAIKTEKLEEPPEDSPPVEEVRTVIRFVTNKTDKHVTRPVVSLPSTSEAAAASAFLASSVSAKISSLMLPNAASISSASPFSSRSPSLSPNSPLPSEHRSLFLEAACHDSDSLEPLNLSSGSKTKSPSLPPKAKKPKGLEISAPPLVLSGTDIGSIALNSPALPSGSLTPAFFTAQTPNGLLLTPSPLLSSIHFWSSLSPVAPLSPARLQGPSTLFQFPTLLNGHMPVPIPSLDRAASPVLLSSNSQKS
# Summary of the method: as §1
# FEV = biological target: T7, FEV (Homo sapiens, UniProt Q99581 1-238)
# T7 sequence: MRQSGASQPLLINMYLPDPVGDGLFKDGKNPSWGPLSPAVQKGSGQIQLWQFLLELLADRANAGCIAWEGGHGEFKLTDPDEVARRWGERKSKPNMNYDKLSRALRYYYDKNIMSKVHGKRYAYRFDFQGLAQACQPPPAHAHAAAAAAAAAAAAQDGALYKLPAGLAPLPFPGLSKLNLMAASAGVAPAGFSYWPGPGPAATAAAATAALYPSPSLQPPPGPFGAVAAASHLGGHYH
# Summary of the method: as §1
# ETV5 = ETV5 (Homo sapiens, UniProt P41161 1-510)
# Sequence of ETV5 (P41161 whole entry): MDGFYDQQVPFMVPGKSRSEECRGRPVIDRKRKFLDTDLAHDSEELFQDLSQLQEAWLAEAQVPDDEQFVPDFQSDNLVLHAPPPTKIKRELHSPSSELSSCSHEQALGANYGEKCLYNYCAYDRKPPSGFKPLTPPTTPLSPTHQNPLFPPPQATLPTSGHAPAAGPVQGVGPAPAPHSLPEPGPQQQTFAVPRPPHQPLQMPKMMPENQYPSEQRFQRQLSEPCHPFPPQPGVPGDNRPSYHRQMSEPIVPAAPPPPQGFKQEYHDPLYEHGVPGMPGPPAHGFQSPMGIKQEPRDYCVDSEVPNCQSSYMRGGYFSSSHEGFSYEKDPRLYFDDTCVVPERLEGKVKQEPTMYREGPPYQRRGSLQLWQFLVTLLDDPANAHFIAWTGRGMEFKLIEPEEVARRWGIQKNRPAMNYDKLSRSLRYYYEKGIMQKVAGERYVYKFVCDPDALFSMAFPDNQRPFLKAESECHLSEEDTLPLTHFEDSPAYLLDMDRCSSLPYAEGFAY
# Summary of the method: as §1
# SPIC = biological target: T8, SPIC (Homo sapiens, UniProt Q8N5J4 1-248)
# T8 sequence: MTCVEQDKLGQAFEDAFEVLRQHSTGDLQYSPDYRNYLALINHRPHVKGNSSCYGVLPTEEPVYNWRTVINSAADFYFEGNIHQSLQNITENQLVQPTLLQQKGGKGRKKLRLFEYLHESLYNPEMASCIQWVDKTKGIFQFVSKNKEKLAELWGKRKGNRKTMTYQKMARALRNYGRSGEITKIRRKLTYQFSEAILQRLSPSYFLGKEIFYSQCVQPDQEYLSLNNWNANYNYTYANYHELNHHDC
# Summary of the method: as §1
# ELF4 = ELF4 (Homo sapiens, UniProt Q99607 1-663)
# Sequence of ELF4 (Q99607 whole entry): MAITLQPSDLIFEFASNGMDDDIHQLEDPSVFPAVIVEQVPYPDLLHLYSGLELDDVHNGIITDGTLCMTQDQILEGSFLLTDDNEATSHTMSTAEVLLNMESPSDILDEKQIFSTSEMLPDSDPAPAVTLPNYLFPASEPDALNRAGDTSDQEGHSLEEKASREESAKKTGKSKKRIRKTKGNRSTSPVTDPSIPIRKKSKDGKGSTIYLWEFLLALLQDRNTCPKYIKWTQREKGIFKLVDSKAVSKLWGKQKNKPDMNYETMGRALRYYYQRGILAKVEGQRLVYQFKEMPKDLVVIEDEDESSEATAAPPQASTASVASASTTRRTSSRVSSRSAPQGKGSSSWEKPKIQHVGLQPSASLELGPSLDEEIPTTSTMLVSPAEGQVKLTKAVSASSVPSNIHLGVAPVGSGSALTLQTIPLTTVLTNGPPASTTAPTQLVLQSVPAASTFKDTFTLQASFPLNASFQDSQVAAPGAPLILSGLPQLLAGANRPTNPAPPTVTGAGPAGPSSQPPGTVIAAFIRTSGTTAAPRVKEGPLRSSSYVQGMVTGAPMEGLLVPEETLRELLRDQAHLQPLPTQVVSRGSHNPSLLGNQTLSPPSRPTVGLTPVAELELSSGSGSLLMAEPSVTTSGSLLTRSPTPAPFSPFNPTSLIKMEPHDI
# Summary of the method: as §1
# ELK4 = biological target: T9, ELK4 (Homo sapiens, UniProt P28324-2 1-405)
# T9 sequence: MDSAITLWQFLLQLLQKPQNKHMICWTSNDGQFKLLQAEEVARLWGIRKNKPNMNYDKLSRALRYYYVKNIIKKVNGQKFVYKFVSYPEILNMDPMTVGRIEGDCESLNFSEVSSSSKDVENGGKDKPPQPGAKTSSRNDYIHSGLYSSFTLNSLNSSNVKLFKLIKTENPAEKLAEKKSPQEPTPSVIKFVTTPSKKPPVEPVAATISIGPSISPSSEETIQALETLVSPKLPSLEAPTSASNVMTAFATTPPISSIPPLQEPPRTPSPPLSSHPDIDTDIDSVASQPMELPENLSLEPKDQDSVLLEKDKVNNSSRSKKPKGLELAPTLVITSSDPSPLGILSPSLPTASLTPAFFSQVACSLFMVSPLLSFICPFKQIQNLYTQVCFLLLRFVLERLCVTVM
# Summary of the method: as §1
# ETV2 = biological target: T10, ETV2 (Homo sapiens, UniProt O00321 1-342)
# T10 sequence: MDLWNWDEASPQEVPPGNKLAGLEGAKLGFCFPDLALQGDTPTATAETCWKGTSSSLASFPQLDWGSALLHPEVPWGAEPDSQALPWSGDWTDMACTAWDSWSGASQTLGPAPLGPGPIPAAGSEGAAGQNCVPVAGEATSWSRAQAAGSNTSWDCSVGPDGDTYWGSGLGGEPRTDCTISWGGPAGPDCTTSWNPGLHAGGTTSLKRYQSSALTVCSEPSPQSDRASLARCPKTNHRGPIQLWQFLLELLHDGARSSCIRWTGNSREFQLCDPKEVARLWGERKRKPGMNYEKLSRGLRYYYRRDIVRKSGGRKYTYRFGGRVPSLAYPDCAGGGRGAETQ
# Summary of the method: as §1
# CRX = CRX (Homo sapiens, UniProt O43186 1-299)
# Sequence of CRX (O43186 whole entry): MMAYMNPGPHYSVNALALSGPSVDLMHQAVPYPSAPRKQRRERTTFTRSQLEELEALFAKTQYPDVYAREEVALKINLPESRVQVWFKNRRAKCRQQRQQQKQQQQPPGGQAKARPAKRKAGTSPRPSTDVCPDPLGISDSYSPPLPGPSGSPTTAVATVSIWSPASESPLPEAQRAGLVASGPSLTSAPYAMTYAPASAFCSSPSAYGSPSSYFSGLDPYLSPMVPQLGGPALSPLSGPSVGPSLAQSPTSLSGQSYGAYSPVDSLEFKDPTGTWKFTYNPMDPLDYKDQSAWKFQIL
# Summary of the method: as §1
# ETV1 = ETV1 (Homo sapiens, UniProt P50549 1-477)
# Sequence of ETV1 (P50549 whole entry): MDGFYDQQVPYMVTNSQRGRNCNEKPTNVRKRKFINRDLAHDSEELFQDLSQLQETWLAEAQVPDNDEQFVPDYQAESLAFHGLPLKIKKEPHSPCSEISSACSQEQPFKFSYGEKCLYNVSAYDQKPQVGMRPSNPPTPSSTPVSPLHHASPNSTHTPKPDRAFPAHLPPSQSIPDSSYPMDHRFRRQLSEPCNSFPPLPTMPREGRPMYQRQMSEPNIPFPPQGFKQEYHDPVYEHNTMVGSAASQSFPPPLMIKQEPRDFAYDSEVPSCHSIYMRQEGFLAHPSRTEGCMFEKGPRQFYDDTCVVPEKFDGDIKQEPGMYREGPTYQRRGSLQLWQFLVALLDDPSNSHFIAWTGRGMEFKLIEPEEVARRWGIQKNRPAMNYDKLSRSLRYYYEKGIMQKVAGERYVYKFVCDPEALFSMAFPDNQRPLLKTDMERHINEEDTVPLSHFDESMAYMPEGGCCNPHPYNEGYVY
# Summary of the method: as §1
sequence,measurement,setting,value
TCAACG,binding signal,FLI1,"1.12 fold enrichment (6-mer frequency, TF over GST control)"
same,binding signal,ELK1,"1.05 fold enrichment (6-mer frequency, TF over GST control)"
same,binding signal,GABPA,"1.09 fold enrichment (6-mer frequency, TF over GST control)"
same,binding signal,ERG,"1.08 fold enrichment (6-mer frequency, TF over GST control)"
same,binding signal,ELF1,"1.14 fold enrichment (6-mer frequency, TF over GST control)"
same,binding signal,EHF,"1.06 fold enrichment (6-mer frequency, TF over GST control)"
same,binding signal,SPI1,"1 fold enrichment (6-mer frequency, TF over GST control)"
same,binding signal,SPIB,"1.12 fold enrichment (6-mer frequency, TF over GST control)"
same,binding signal,ELK3,"1.22 fold enrichment (6-mer frequency, TF over GST control)"
same,binding signal,FEV,"1.06 fold enrichment (6-mer frequency, TF over GST control)"
same,binding signal,ETV5,"1.12 fold enrichment (6-mer frequency, TF over GST control)"
same,binding signal,SPIC,"1.1 fold enrichment (6-mer frequency, TF over GST control)"
same,binding signal,ELF4,"1.11 fold enrichment (6-mer frequency, TF over GST control)"
same,binding signal,ELK4,"1.09 fold enrichment (6-mer frequency, TF over GST control)"
same,binding signal,ETV2,"1.18 fold enrichment (6-mer frequency, TF over GST control)"
same,binding signal,CRX,"1.1 fold enrichment (6-mer frequency, TF over GST control)"
same,binding signal,ETV1,"1.15 fold enrichment (6-mer frequency, TF over GST control)"
TGGCCC,binding signal,FLI1,"1.02 fold enrichment (6-mer frequency, TF over GST control)"
same,binding signal,ELK1,"1.13 fold enrichment (6-mer frequency, TF over GST control)"
same,binding signal,GABPA,"1.24 fold enrichment (6-mer frequency, TF over GST control)"
same,binding signal,ERG,"1.13 fold enrichment (6-mer frequency, TF over GST control)"
same,binding signal,ELF1,"1.05 fold enrichment (6-mer frequency, TF over GST control)"
same,binding signal,EHF,"1.02 fold enrichment (6-mer frequency, TF over GST control)"
same,binding signal,SPI1,"1.17 fold enrichment (6-mer frequency, TF over GST control)"
same,binding signal,SPIB,"1.12 fold enrichment (6-mer frequency, TF over GST control)"
same,binding signal,ELK3,"1.16 fold enrichment (6-mer frequency, TF over GST control)"
same,binding signal,FEV,"1.09 fold enrichment (6-mer frequency, TF over GST control)"
same,binding signal,ETV5,"1.12 fold enrichment (6-mer frequency, TF over GST control)"
same,binding signal,SPIC,"1.18 fold enrichment (6-mer frequency, TF over GST control)"
same,binding signal,ELF4,"1.14 fold enrichment (6-mer frequency, TF over GST control)"
same,binding signal,ELK4,"1.19 fold enrichment (6-mer frequency, TF over GST control)"
same,binding signal,ETV2,"1.18 fold enrichment (6-mer frequency, TF over GST control)"
same,binding signal,ETV1,"1.15 fold enrichment (6-mer frequency, TF over GST control)"
